Test results from PubChem BioAssay (NCATS).
Inconclusive results are not listed. The source made the active and inactive calls. The call rests on the fitted dose curve; in most records, active means well fitted curve in the direction sought with a large enough effect; inconclusive means small, poorly fitted or top-dose-only effect, or another doubt; inactive means no such curve, though single readings can be large; an effect the other way counts as inactive or inconclusive. Square brackets hold non-standard residues; d marks the D form. Peptide text beside a SMILES is read from it. ξ: configuration not given here. ξL = CC(C)CC(N)C(=O)O

How the values were obtained:
[1] = OV-KATE Cancer Cell Toxicity qHTS against the NCATS CANVASS Library (AID 1347345); conditions: OV-KATE cells viability, CellTiter-Glo luminescence, 72 h; series mostly up to 38.3 µM
Outline: (§1)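 1000 cells/well seeded and rested 4 h at 37 °C before pin transfer of compounds in an 11-pnt series. Exposure 72 h at 37 °C/5% CO2; viability by CellTiter-Glo luminescence after 15 min at room temperature.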

[2] = HPAF-II Cancer Cell Toxicity qHTS against the NCATS CANVASS Library (AID 1347346); conditions: HPAF-II viability, CellTiter-Glo ATP luminescence, 72 h; series mostly up to 38.3 µM; further: nearly all actives have a fitted effect of over 55% in size
Outline: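 Cytotoxicity in HPAF-II pancreatic cancer cells: 72 h treatment across 11 concentrations, ATP-based CellTiter-Glo luminescence endpoint.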

[3] = UWB1.289 Cancer Cell Toxicity qHTS against the NCATS CANVASS Library (AID 1347347); conditions: UWB1.289 viability, CellTiter-Glo luminescence, 72 h; series mostly up to 38.3 µM; further: nearly all actives have a fitted effect of over 60% in size; further: potency means the concentration at half of the fitted maximal effect
Outline: as §1

[4] = Panc-1005 Cancer Cell Toxicity qHTS against the NCATS CANVASS Library (AID 1347349); conditions: Panc-1005 viability, CellTiter-Glo luminescence, 72 h; series mostly up to 38.3 µM; further: nearly all actives have a fitted effect of over 60% in size
Outline: as §1

[5] = SW1088 Cancer Cell Toxicity qHTS against the NCATS CANVASS Library (AID 1347350); conditions: SW1088 viability, CellTiter-Glo luminescence, 72 h; series mostly up to 38.3 µM; further: nearly all actives have a fitted effect of over 75% in size; further: potency means the concentration at half of the fitted maximal effect
Outline: as §1

[6] = U-118MG Cancer Cell Toxicity qHTS against the NCATS CANVASS Library (AID 1347351); conditions: U-118MG viability, CellTiter-Glo luminescence, 72 h; series mostly up to 38.3 µM
Outline: as §1

[7] = COV-362 Cancer Cell Toxicity qHTS against the NCATS CANVASS Library (AID 1347352); conditions: COV-362 viability, CellTiter-Glo luminescence, 72 h; series mostly up to 38.3 µM
Outline: (§2)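 qHTS cytotoxicity: compounds tested in 11 concentrations on 1000 seeded cells per well over 72 h; bortezomib served as control; signal from CellTiter-Glo luminescence.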

[8] = UWB1.289-WTBRCA1 Cancer Cell Toxicity qHTS against the NCATS CANVASS Library (AID 1347354); conditions: UWB1.289-WTBRCA1 viability, CellTiter-Glo luminescence, 72 h; series mostly up to 38.3 µM
Outline: as §2

[9] = HEK-293 Cancer Cell Toxicity qHTS against the NCATS CANVASS Library (AID 1347355); conditions: HEK-293 viability, CellTiter-Glo luminescence, 72 h; series mostly up to 46.1 µM; further: nearly all actives have a fitted effect of over 65% in size; further: potency means the concentration at half of the fitted maximal effect
Outline: as §2

[10] = KB-8-5-11 Cancer Cell Toxicity qHTS against the NCATS CANVASS Library (AID 1347364); conditions: KB-8-5-11 MDR cells viability, CellTiter-Glo, 72 h; series mostly up to 46.1 µM; further: nearly all actives have a fitted effect of over 75% in size
Outline: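 Natural products were titrated in 11 points onto KB-8-5-11 cells, 500 per well, and cytotoxicity was scored from CellTiter-Glo luminescence after 72 hr culture.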

[11] = SDT Cancer Cell Toxicity qHTS against the NCATS CANVASS Library (AID 1347365); conditions: SDT dog glioma viability, ATP luminescence, 72 h; series mostly up to 46.1 µM; further: nearly all actives have a fitted effect of over 60% in size; further: potency means the concentration at half of the fitted maximal effect
Outline: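 Dispense 500 SDT cells per well; pin-transfer compounds; incubate 72 hr at 37C, 5% CO2, 95% RH; add CellTiterGlo and read luminescence.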

[12] = qHTS for ATAD5 Agonist screened against the NCATS CANVASS Library (AID 1347367); conditions: HEK293T ATAD5-luciferase reporter, luminescence, 16 h; series mostly up to 46.1 µM;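 further: luciferase reporter driven by ATAD5 which rises upon DNA damage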
Outline: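 HEK293T cells stably carrying an ATAD5-controlled luciferase reporter (2000 cells/well) attached for 5 hr, then received compounds in an 11-point series for 16hr at 37C. Luminescence was read after a 30 min room-temperature reagent step.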

[13] = qHTS for Hypoxia signaling pathway (HIF-1) antagonists against the NCATS CANVASS Library (AID 1347374); conditions: HRE-bla ME-180 cells, HIF-1 beta-lactamase reporter, CoCl2; series mostly up to 38.3 µM; further: nearly all actives have a fitted effect of over 60% in size; further: potency means the concentration at half of the fitted maximal effect
Outline: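 HRE-bla ME-180 cells (2,000/well, 0.5% dialyzed FBS) were pre-incubated 5 h, then given an 11-point compound series plus CoCl2 (60 uM solution as added) for 17 h at 37C. CCF4 β-lactamase read (ex 405, em 460/530 nm) after 2 h at RT.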

[14] = qHTS for Hypoxia signaling pathway (HIF-1) agonists against the NCATS CANVASS Library (AID 1347375); conditions: HRE-bla ME-180 cells, HIF-1 beta-lactamase reporter, 17 h; series mostly up to 38.3 µM
Outline: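 Inducers of HIF-1 signaling were detected in ME-180 cells bearing an HRE-driven beta-lactamase reporter after 17 h compound exposure. Activity came from CCF4-AM FRET emission ratio (460/530 nm) in qHTS format.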

[15] = DH5-alpha competent E. coli microbial cell viability qHTS against the NCATS CANVASS Library (AID 1347377); conditions: BacTiter-Glo ATP luminescence, overnight; series mostly up to 46.1 µM
Outline: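 Cell viability of competent DH5-alpha E. coli is scored from ATP content by luminescence. Cells sit overnight at 37C with compound across an 11-point concentration series.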

[16] = qHTS for inhibitors of ER calcium dysfunction: SERCaMP assay screened against the NCATS CANVASS Library (AID 1347393); conditions: SH-SY5Y GLuc-SERCaMP secretion, thapsigargin, luminescence; series mostly up to 76.6 µM; further: nearly all actives have a fitted effect of over 40% in size; further: potency means the concentration at half of the fitted maximal effect
Outline: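 SH-SY5Y GLuc-SERCaMP, 1000 cells/well, 4 h attach; cpd 16 h, 37C/5% CO2; thapsigargin (added as 6x 600 nM) 4 h; coelenterazine; luminescence. Reduced reporter release = ER Ca stabilization.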

[17] = qHTS for inhibitors of Wild type Zika virus screened against the NCATS CANVASS Library (AID 1347396); conditions: Vero cells, Zika virus CPE, CellTiter-Glo, 72 h; series mostly up to 45.9 µM;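 further: ATP luminescence of surviving cells so rescue from viral cell killing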
Outline: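 Protection against wild-type Zika cytopathic effect is measured in African green monkey Vero 766 cells exposed to an 11-point compound series. Surviving cells are quantified by CellTiter Glo luminescence after 72 h.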

[18] = target: Nuclear receptor subfamily 1 group I member 3 (Homo sapiens) (UniProt Q14994); experiment: qHTS for Constitutive Androstane Receptor (CAR) Antagonist screened against the NCATS CANVASS Library (AID 1347372); conditions: HepG2-hCAR-CYP2B6 luciferase, CITCO-stimulated antagonist mode; series mostly up to 46.1 µM;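 further: cells stimulated with 50 nM CITCO agonist so inhibition reflects antagonism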
Outline: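 HepG2 cells stably carrying hCAR and CYP2B6-2.2kb luciferase reporter, 2500 cells/well, compound with 50 nM CITCO agonist for 24hr at 37C. ONE-Glo luminescence measured CAR activity; CellTiter-Fluor read viability.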

[19] = target: Nuclear receptor subfamily 1 group I member 3 (Homo sapiens) (UniProt Q14994); experiment: qHTS for Constitutive Androstane Receptor (CAR) Agonist screened against the NCATS CANVASS Library (AID 1347373); conditions: HepG2-hCAR-CYP2B6 luciferase reporter, ONE-Glo luminescence; series mostly up to 46.1 µM;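 further: every well also contained 1.5 µM PK11195 alongside the test compound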
Outline: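 CAR agonism is scored as CYP2B6-promoter luciferase induction in a double-stable transfected HepG2 line, where 1.5uM PK11195 is included in each well. Compounds were tested over a 24hr exposure.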

[20] = Secretion counterscreen for inhibitors of the SERCaMP assay screened against the NCATS CANVASS Library (AID 1347390); conditions: SH-SY5Y constitutive GLuc secretion, luminescence, 20 h; series mostly up to 76.6 µM;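 further: light from luciferase secreted into medium read as a measure of general secretion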
Outline: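 SH-SY5Y cells expressing constitutively secreted GLuc, 1000 cells/well, attached 4 h at 37C, then exposed to compounds (0.001 - 77 uM, 11-pnt series) for 20 h. Coelenterazine added; luminescence read to flag secretory-pathway interferers.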

Measured: Potency

Chain of Nuclear receptor subfamily 1 group I member 3 (Homo sapiens) (Q14994 whole entry, looked up): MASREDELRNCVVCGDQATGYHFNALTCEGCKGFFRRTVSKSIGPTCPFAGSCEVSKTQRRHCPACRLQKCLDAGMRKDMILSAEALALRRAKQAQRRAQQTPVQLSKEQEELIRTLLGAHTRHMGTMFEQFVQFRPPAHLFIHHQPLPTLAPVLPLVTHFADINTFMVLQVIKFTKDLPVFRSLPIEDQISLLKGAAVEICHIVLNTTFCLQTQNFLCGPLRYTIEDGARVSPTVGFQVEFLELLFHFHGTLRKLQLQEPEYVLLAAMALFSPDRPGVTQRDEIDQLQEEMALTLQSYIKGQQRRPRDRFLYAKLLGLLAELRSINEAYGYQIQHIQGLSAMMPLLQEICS

CC[C@@H]1C[C@@]2(CC)OC(=O)[C@@]3(CC)[C@H](CC)[C@@H]1[C@@H]23
not listed: [18] | [19] | [20]
inactive: all other assays above

O=C1CC(c2ccc(O)cc2)Oc2ccccc21 (stereo not drawn)
active: [3] 3.75 µM | [11] 20.9 µM | [16] 34.3 µM
not listed: [8] | [9] | [12] | [15] | [19] | [20]
inactive: all other assays above

C/C(=C\[C@@H](C)CC/C=C/CC/C=C/C(=O)O)[C@@H](O)[C@H](C)C(=O)CCCC1CC(=O)NC(=O)C1
not listed: [11] | [14] | [18] | [20]
inactive: all other assays above

C=C[C@@]1(C)CC[C@@H]([C@H](C)C(C)=O)O1
not listed: [12] | [14] | [20]
inactive: all other assays above

COC(=O)[C@]1([C@H]2CCC(=O)O2)CC(=O)c2c(O)cc(C)cc2O1
not listed: [14] | [18]
inactive: all other assays above

CC(=O)N[C@H](C)c1nc(/C=C/C=C/C(=O)CC2CC(=O)CC[C@]2(C)O)cs1 (stereo partly drawn)
not listed: [14] | [18]
inactive: all other assays above

CC[C@@H](C)[C@H]1NC(=O)C(CC(C)C)NC(=O)[C@@H](CC(C)C)NC(=O)[C@H](Cc2c[nH]c3ccccc23)NC(=O)CNC(=O)[C@@H](CC(N)=O)NC1=O (stereo partly drawn) (cyclo(GW[dL][ξL][dI][dN]))
active: [5] 11.9 µM | [9] 11.8 µM | [11] 16.6 µM
not listed: [6] | [10] | [12] | [13] | [14]
inactive: all other assays above

C/C1=C/[C@@H](C)[C@H](O)C/C=C/CC/C=C/C(=O)O[C@@H]1[C@H](C)C(=O)CCCC1CC(=O)NC(=O)C1
active: [9] 20.9 µM | [11] 5.26 µM | [13] 18.8 µM
not listed: [2] | [3] | [4] | [6] | [7] | [8] | [20]
inactive: all other assays above
